Experimental data: PubChem BioAssay (NCI)
About 79,000 compounds went through this panel and 15% of them were active in at least one assay; those are over-represented in the sample as a whole. Unmarked numbers belong to inactive results. Activity calls are given as the source filed them. No stated cut-off is given here; in the data, active means growth inhibition above about 70%; inactive means the rest.

What was measured:
[1] = NCI Yeast Anticancer Drug Screen. Data for the rad52 strain (AID 147);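 further: 0% = growth of vehicle-treated control cultures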; details: S. cerevisiae rad52 mutant growth inhibition, stronger effect = higher value
In short: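 The repair-mutant yeast strain was incubated with compounds, then growth was read and inhibition derived relative to vehicle.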

[2] = NCI Yeast Anticancer Drug Screen. Data for the wt1 strain (AID 149);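 further: 0% = growth of vehicle-treated wt1 cultures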; details: S. cerevisiae wt1 strain (SPY 50644) growth inhibition, stronger effect = higher value
In short: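 The wt1 strain was treated with compounds, and growth was compared with vehicle-treated cultures to give inhibition.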

[3] = NCI Yeast Anticancer Drug Screen. Data for the rad50EPP+ strain (AID 151);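 further: 0% = growth of vehicle-treated control cultures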; details: S. cerevisiae rad50 mutant strain, stronger effect = higher value
In short: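 Vehicle-normalised growth inhibition; rad50EPP+ yeast strain, altered in DNA damage repair, compound-treated.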

[4] = NCI Yeast Anticancer Drug Screen. Data for the mgt1 strain (AID 153); details: S. cerevisiae mgt1 mutant growth inhibition, stronger effect = higher value
In short: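 Vehicle-normalized growth inhibition is determined in mgt1 yeast, a strain selected for a defined alteration in DNA repair or cell cycle control.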

[5] = NCI Yeast Anticancer Drug Screen. Data for the rad50 strain (AID 155);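 further: 0% = growth of vehicle-only cultures of the same strain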; details: S. cerevisiae rad50 strain growth inhibition, stronger effect = higher value
In short: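 Cells are treated with compound, grown, and their growth is then scored against vehicle-only cultures of the same repair-deficient yeast strain.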

[6] = NCI Yeast Anticancer Drug Screen. Data for the mec2-1 strain (AID 157); details: S. cerevisiae mec2-1 strain, stronger effect = higher value
In short: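 Mutant yeast (mec2-1) grown with compound; growth inhibition relative to vehicle control reported.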

[7] = NCI Yeast Anticancer Drug Screen. Data for the rad14 strain (AID 159);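 further: 0% = growth of vehicle-treated control cultures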; details: S. cerevisiae rad14 strain growth inhibition, stronger effect = higher value
In short: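 Readout: yeast growth inhibition, referenced to vehicle-only cultures. Strain bears a defined alteration in DNA damage repair.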

[8] = NCI Yeast Anticancer Drug Screen. Data for the sgs1 mgt1 strain (AID 161);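 further: 0% = growth of cultures given vehicle only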; details: S. cerevisiae sgs1 mgt1 strain, stronger effect = higher value
In short: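 This yeast growth screen uses a strain with defined DNA-repair lesions; compound-treated growth is compared with vehicle-treated growth.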

[9] = NCI Yeast Anticancer Drug Screen. Data for the CLN2oe strain (AID 163);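 further: 0% = growth of vehicle-only control cultures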; details: S. cerevisiae CLN2oe strain, stronger effect = higher value
In short: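 Compounds are applied to yeast harbouring a defined cell-cycle control change; reduced growth compared with vehicle-treated controls gives the value.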

[10] = NCI Yeast Anticancer Drug Screen. Data for the cln2 rad14 strain (AID 165);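 further: 0% = growth equal to vehicle treated cultures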; details: S. cerevisiae cln2 rad14 strain, stronger effect = higher value
In short: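 Readout is yeast growth inhibition versus vehicle-treated controls, using a strain with cln2 and rad14 alterations exposed to compound.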

[11] = NCI Yeast Anticancer Drug Screen. Data for the bub3 strain (AID 167); details: S. cerevisiae bub3 mutant strain, stronger effect = higher value
In short: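 Part of a panel of yeast mutants defective in DNA damage repair or cell cycle regulation. Each strain is grown with compound, and inhibition is calculated relative to solvent-treated cultures.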

[12] = NCI Yeast Anticancer Drug Screen. Data for the wt2 strain (AID 169);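 further: 0% = growth of vehicle-treated yeast cultures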; details: S. cerevisiae wt2 strain growth inhibition, stronger effect = higher value
In short: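 Against vehicle-treated controls, the growth of yeast exposed to each compound was compared, and the inhibition was recorded.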

[13] = NCI Yeast Anticancer Drug Screen. Data for the mlh1 strain (AID 171);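 further: 0% = growth of vehicle-treated control cultures of the same strain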; details: S. cerevisiae mlh1 strain growth inhibition, stronger effect = higher value
In short: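 Measured: yeast growth. Reference: vehicle-treated controls. Organism: strain with a defined alteration affecting DNA damage repair or cell cycle control, treated with compound.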

[14] = NCI Yeast Anticancer Drug Screen. Data for the sgs1 strain (AID 173);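 further: 0% = growth of vehicle-only control cultures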; details: S. cerevisiae sgs1 mutant, stronger effect = higher value
In short: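 Each compound was added to cultures of the altered yeast strain. Growth was recorded, and inhibition was derived by comparison with vehicle controls.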

[15] = NCI Yeast Anticancer Drug Screen. Data for the mlh1 rad18 strain (AID 175); details: S. cerevisiae mlh1 rad18 strain growth inhibition, stronger effect = higher value
In short: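 Genetically defined yeast (DNA repair-deficient) exposed to compounds; growth inhibition determined relative to vehicle.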

[16] = NCI Yeast Anticancer Drug Screen. Data for the rad18 strain (AID 177); details: S. cerevisiae rad18 mutant growth inhibition, stronger effect = higher value
In short: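 Vehicle-treated cultures served as the baseline for scoring compound-induced growth inhibition in DNA-repair-mutant yeast.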

[17] = at 5.0 µM (retest, dose inferred, filed as 0.5)
[18] = at 50.0 µM (retest, dose inferred, filed as 5.0)

CCCCCCCC1(N=[N+]=[N-])C(=O)c2ccccc2N(C)C1=O (stereo not drawn)
growth inhibition ([1]; at 1.2 µM): 2% | growth inhibition ([1]; at 3.7 µM): 18% | growth inhibition ([1]; at 11.0 µM): 18% | growth inhibition ([1]; at 33.0 µM): 68% | growth inhibition ([1]; at 100.0 µM): 75% (active) | growth inhibition ([2]; at 1.2 µM): 7% | growth inhibition ([2]; at 3.7 µM): 7% | growth inhibition ([2]; at 11.0 µM): 7% | growth inhibition ([2]; at 33.0 µM): 59% | growth inhibition ([2]; at 100.0 µM): 73% (active) | growth inhibition ([3]; at 1.2 µM): 5% | growth inhibition ([3]; at 3.7 µM): 15% | growth inhibition ([3]; at 11.0 µM): 24% | growth inhibition ([3]; at 33.0 µM): 54% | growth inhibition ([3]; at 100.0 µM): 65% | growth inhibition ([4]; at 1.2 µM): -11% | growth inhibition ([4]; at 3.7 µM): -18% | growth inhibition ([4]; at 11.0 µM): -2% | growth inhibition ([4]; at 33.0 µM): 51% | growth inhibition ([4]; at 100.0 µM): 69% | growth inhibition ([5]; at 1.2 µM): -1% | growth inhibition ([5]; at 3.7 µM): 1% | growth inhibition [5, 17]: -4% | growth inhibition ([5]; at 11.0 µM): 13% | growth inhibition ([5]; at 33.0 µM): 67% | growth inhibition [5, 18]: 60% | growth inhibition ([5]; at 50.0 µM): 79.3% (active) | growth inhibition ([5]; at 100.0 µM): 74% (active) | growth inhibition ([6]; at 1.2 µM): -3% | growth inhibition ([6]; at 3.7 µM): -27% | growth inhibition [6, 17]: -1% | growth inhibition ([6]; at 11.0 µM): -2% | growth inhibition ([6]; at 33.0 µM): 72% (active) | growth inhibition [6, 18]: 80% (active) | growth inhibition ([6]; at 50.0 µM): 81.2% (active) | growth inhibition ([6]; at 100.0 µM): 80% (active) | growth inhibition ([7]; at 1.2 µM): -23% | growth inhibition ([7]; at 3.7 µM): -20% | growth inhibition ([7]; at 11.0 µM): -20% | growth inhibition ([7]; at 33.0 µM): 39% | growth inhibition ([7]; at 100.0 µM): 63% | growth inhibition [8, 17]: -7% | growth inhibition [8, 18]: 71% (active) | growth inhibition ([8]; at 50.0 µM): 79.5% (active) | growth inhibition ([9]; at 1.2 µM): 21% | growth inhibition ([9]; at 3.7 µM): 8% | growth inhibition ([9]; at 11.0 µM): 23% | growth inhibition ([9]; at 33.0 µM): 61% | growth inhibition ([9]; at 100.0 µM): 79% (active) | growth inhibition [10, 17]: 30% | growth inhibition [10, 18]: 75% (active) | growth inhibition ([10]; at 50.0 µM): 68.7% | growth inhibition ([11]; at 1.2 µM): -9% | growth inhibition ([11]; at 3.7 µM): -17% | growth inhibition [11, 17]: 3% | growth inhibition ([11]; at 11.0 µM): -15% | growth inhibition ([11]; at 33.0 µM): 52% | growth inhibition [11, 18]: 83% (active) | growth inhibition ([11]; at 50.0 µM): 64.5% | growth inhibition ([11]; at 100.0 µM): 69% | growth inhibition ([12]; at 1.2 µM): 13% | growth inhibition ([12]; at 3.7 µM): 16% | growth inhibition ([12]; at 11.0 µM): 20% | growth inhibition ([12]; at 33.0 µM): 57% | growth inhibition ([12]; at 100.0 µM): 67% | growth inhibition ([13]; at 1.2 µM): 20% | growth inhibition ([13]; at 3.7 µM): 10% | growth inhibition ([13]; at 11.0 µM): 18% | growth inhibition ([13]; at 33.0 µM): 61% | growth inhibition ([13]; at 100.0 µM): 78% (active) | growth inhibition ([14]; at 1.2 µM): 9% | growth inhibition ([14]; at 3.7 µM): 14% | growth inhibition ([14]; at 11.0 µM): 20% | growth inhibition ([14]; at 33.0 µM): 71% (active) | growth inhibition ([14]; at 100.0 µM): 85% (active) | growth inhibition [15, 17]: 0% | growth inhibition [15, 18]: 87% (active) | growth inhibition ([15]; at 50.0 µM): 76.3% (active) | growth inhibition ([16]; at 1.2 µM): 18% | growth inhibition ([16]; at 3.7 µM): 12% | growth inhibition ([16]; at 11.0 µM): 20% | growth inhibition ([16]; at 33.0 µM): 67% | growth inhibition ([16]; at 100.0 µM): 83% (active)
